The campaign covered roughly 310,000 compounds. About 14,000 (4.5%) showed an effect of 50% or more. Effects have a minus sign here. This excerpt belongs to a sample that is enriched for strong results.
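Note: peak tail current of the secondary pulse compared with the same well before compound.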

In the assay the target is human ether-à-go-go-related gene (hERG) potassium channel (human, UniProt Q12809). The assay is described as follows: primary screen, population patch clamp on CHO cells stably expressing hERG; higher = less effect of the substance.
Sequence of human ether-à-go-go-related gene (hERG) potassium channel (Q12809 whole entry, looked up): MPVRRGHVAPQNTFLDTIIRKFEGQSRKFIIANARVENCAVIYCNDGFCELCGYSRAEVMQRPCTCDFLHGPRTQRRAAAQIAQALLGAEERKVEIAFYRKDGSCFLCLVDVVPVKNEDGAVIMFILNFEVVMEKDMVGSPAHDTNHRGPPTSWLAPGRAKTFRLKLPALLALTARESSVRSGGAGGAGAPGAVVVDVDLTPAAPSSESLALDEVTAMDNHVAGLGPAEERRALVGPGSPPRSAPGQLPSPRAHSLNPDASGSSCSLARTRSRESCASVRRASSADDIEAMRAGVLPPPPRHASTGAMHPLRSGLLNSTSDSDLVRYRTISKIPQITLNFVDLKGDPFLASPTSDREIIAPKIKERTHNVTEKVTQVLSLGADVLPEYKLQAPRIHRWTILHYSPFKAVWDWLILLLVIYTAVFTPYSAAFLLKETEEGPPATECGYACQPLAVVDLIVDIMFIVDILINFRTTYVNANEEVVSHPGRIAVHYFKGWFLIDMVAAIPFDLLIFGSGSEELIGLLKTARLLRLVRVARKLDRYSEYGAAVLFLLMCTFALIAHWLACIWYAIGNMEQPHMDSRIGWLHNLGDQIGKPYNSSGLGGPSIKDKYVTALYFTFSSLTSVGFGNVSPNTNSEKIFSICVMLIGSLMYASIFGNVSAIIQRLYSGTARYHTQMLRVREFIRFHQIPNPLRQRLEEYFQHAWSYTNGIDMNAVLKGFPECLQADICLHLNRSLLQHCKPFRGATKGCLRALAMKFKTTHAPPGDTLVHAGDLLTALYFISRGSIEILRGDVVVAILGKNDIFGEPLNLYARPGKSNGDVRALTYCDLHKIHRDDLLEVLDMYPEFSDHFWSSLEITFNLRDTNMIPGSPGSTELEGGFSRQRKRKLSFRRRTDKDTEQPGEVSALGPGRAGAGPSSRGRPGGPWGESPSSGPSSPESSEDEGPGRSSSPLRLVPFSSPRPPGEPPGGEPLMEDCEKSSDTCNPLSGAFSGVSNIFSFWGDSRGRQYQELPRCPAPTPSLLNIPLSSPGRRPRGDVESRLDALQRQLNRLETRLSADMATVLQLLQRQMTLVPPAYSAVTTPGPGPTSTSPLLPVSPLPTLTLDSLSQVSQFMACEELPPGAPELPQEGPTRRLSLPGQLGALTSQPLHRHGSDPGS
Regarding `CCOC(=O)c1sc2nc(C)nc(NCc3ccc(F)cc3)c2c1C`, the “hERG current change (%, negative = inhibition) at 10uM” value came out at 17.2%.

Take `Cc1ccc(S(=O)(=O)NCC(=O)Nc2ccc3c(c2)OCO3)cc1`: the “hERG current change (%, negative = inhibition) at 10uM” value is 8.87%.

Consider `Cn1cc(CN2CCC(C(=O)Nc3cccc(-c4cscn4)c3)CC2)cn1`, for which the “hERG current change (%, negative = inhibition) at 10uM” value amounted to 5.33%.

In the case of `NS(=O)(=O)c1cccc(C(=O)NC2CCSc3ccccc32)c1` (centres unmarked), the “hERG current change (%, negative = inhibition) at 10uM” value was determined as 7.91%.

For `CC1=C(C(=O)N2CCCCCC2)C2(CCC(C)CC2)OC1=O` (centres unmarked), the “hERG current change (%, negative = inhibition) at 10uM” value amounted to 2.11%.

As for `CCN(CC)CCCC(C)NC(=O)c1c(NC(=O)c2ccccc2)sc2c1CCCC2.O=C(O)C(=O)O` (centres unmarked), the “hERG current change (%, negative = inhibition) at 10uM” value is reported as -76.9%.

As for `Cc1cc(NC(=O)c2cc(-c3ccco3)on2)n(-c2ccccc2)n1`, the “hERG current change (%, negative = inhibition) at 10uM” value is -0.313%.

Regarding `CC(NC(=O)c1cc(S(=O)(=O)N(C)C)ccc1Cl)c1ccc(-n2ccnc2)cc1` (centres unmarked), the “hERG current change (%, negative = inhibition) at 10uM” value is -76.8%.

For `CN1/C(=C/C=N/n2cnnc2)C(C)(C)c2ccccc21`, the “hERG current change (%, negative = inhibition) at 10uM” value is listed as -1.92%.

For the compound `O=C(OCn1nnc2ccccc2c1=O)c1cc(-c2ccccc2Cl)nc2ccccc12`, the “hERG current change (%, negative = inhibition) at 10uM” value is 12.8%.

With `CCc1nnc(NC(=O)c2cccs2)s1`, the “hERG current change (%, negative = inhibition) at 10uM” value worked out at 9.54%.

With `CCOc1cc(NCCN2CCOCC2)c([N+](=O)[O-])cc1OCC`, the “hERG current change (%, negative = inhibition) at 10uM” value was -7.79%.

Regarding `COc1cc2ccccc2cc1C(=O)Nc1ccccc1N1CCN(S(C)(=O)=O)CC1`, the “hERG current change (%, negative = inhibition) at 10uM” value is on record as 6.35%.

Take `CCCOc1ccc(/C=c2\sc3ncnn3c2=O)cc1`: the “hERG current change (%, negative = inhibition) at 10uM” value is listed as 6.61%.

For the compound `CC1CC(C)CN(CCCNC(=O)c2csc3c2CCCC3)C1` (centres unmarked), the “hERG current change (%, negative = inhibition) at 10uM” value is reported as -65%.

As to `COc1ccc(CCNC(=O)COC(=O)/C=C/c2ccc(OCC#N)c(OC)c2)cc1OC`, the “hERG current change (%, negative = inhibition) at 10uM” value is -17.1%.

In the case of `Cc1nc(CCNC(=O)c2cc(COc3ccc(F)cc3Cl)on2)sc1C`, the “hERG current change (%, negative = inhibition) at 10uM” value is recorded as -22.4%.

As for `O=S(=O)(Nc1ccc(Cc2ccncc2)cc1)c1ccc(Cl)c(Cl)c1`, the “hERG current change (%, negative = inhibition) at 10uM” value is reported as -53.4%.

As for `COc1ccccc1C(=O)COC(=O)c1nc(Cl)ccc1Cl`, the “hERG current change (%, negative = inhibition) at 10uM” value is reported as -0.91%.

Consider `CC(=O)c1ccc(O)c(CSC2=NCCS2)c1`, for which the “hERG current change (%, negative = inhibition) at 10uM” value was 19.8%.

As to `O=[N+]([O-])c1ccc(S(=O)(=O)N(CC(O)CN2CCCCC2)c2ccccc2)cc1` (centres unmarked), the “hERG current change (%, negative = inhibition) at 10uM” value is listed as -80.9%.

As to `CCC(C)NC(=O)Nc1ccccc1F` (centres unmarked), the “hERG current change (%, negative = inhibition) at 10uM” value is -24.5%.

For `CCc1nc(N2CCN(C(=O)c3ccccc3)CC2)c2c3c(sc2n1)CCCC3`, the “hERG current change (%, negative = inhibition) at 10uM” value is -12.2%.

Take `Cc1noc(C)c1COc1ccc(C(=O)N2CCN(c3ccccc3F)CC2)cc1`: the “hERG current change (%, negative = inhibition) at 10uM” value was -55%.

In the case of `O=C(c1cccs1)N1CCN(c2cccc(Cl)c2)CC1`, the “hERG current change (%, negative = inhibition) at 10uM” value was -16.5%.

For the compound `O=C(NCCN1CCOCC1)c1cc2sccc2n1Cc1ccc(F)cc1`, the “hERG current change (%, negative = inhibition) at 10uM” value is -47%.

With `CN(C)S(=O)(=O)n1cc(/C=C(\NC(=O)c2ccccc2)C(=O)NCCCn2ccnc2)c2ccccc21`, the “hERG current change (%, negative = inhibition) at 10uM” value is reported as 8.31%.

As to `CCc1ccc(CNCc2ccc(OCC(O)CN(C)Cc3ccccc3)cc2)nc1` (centres unmarked), the “hERG current change (%, negative = inhibition) at 10uM” value was found to be -17.4%.

Regarding `Cc1ccc(C(C)C)c(OCc2nn(CC(=O)c3ccc(OC(F)F)cc3)c3[n+]2CCCCC3)c1.[Br-]`, the “hERG current change (%, negative = inhibition) at 10uM” value is -72.5%.

With `CS(=O)(=O)N(CC(=O)NC1CCCCCC1)Cc1ccccc1`, the “hERG current change (%, negative = inhibition) at 10uM” value amounted to -1.26%.

In the case of `Cc1ccccc1-n1c(C)cc(/C=N/Nc2ccc([N+](=O)[O-])cn2)c1C`, the “hERG current change (%, negative = inhibition) at 10uM” value is listed as 17.4%.

For the compound `Nc1nc(CN2CCCCCC2)nc(Nc2ccccc2)n1`, the “hERG current change (%, negative = inhibition) at 10uM” value is recorded as -61.4%.

For the compound `COc1ccc(N(CC(=O)NCc2cccnc2)S(=O)(=O)c2ccccc2)c(OC)c1`, the “hERG current change (%, negative = inhibition) at 10uM” value is recorded as -8.52%.

Consider `CN1CCN(C(=S)NC(=O)c2ccccc2Br)CC1`, for which the “hERG current change (%, negative = inhibition) at 10uM” value worked out at 11.2%.

As for `O=C(CCN1CCN(c2ccccc2F)CC1)Nc1ccc2c(c1)OCO2`, the “hERG current change (%, negative = inhibition) at 10uM” value is -27.6%.

As to `Nc1nc(Cl)cc(Sc2ccc3ccccc3c2)n1`, the “hERG current change (%, negative = inhibition) at 10uM” value was 14.1%.

With `CCN1CCCCC(=N/O)/C(=N/O)CCCC1`, the “hERG current change (%, negative = inhibition) at 10uM” value is on record as 25.5%.

Take `CC(Oc1coc(CN2CCN(C(=O)c3ccco3)CC2)cc1=O)c1ccccc1` (centres unmarked): the “hERG current change (%, negative = inhibition) at 10uM” value was found to be 11.5%.

As to `CC1CCN(CC(=O)Nc2ccccc2Sc2ccccc2)CC1`, the “hERG current change (%, negative = inhibition) at 10uM” value is recorded as -5.71%.

On to `Clc1ccc(-c2nc(NCCN3CCOCC3)c3ccccc3n2)cc1`, for which the “hERG current change (%, negative = inhibition) at 10uM” value is reported as -15.6%.

As for `CC1(CCC(=O)N2CCCC(N3CCN(c4cccc(C(F)(F)F)c4)CC3)C2)CC1` (centres unmarked), the “hERG current change (%, negative = inhibition) at 10uM” value is on record as -61.5%.

For the compound `COc1ccc(OC)c(NC(=O)CCN2CCN(c3ccccc3OC)CC2)c1`, the “hERG current change (%, negative = inhibition) at 10uM” value is 2.82%.

As for `CN(C)c1ccc(-c2sc(Nc3ccccc3)n[n+]2-c2ccc(F)cc2)cc1.[Cl-]`, the “hERG current change (%, negative = inhibition) at 10uM” value is reported as -73.1%.

`NS(=O)(=O)c1ccc(CCNC(=O)C2CCCN(S(=O)(=O)c3cccnc3)C2)cc1` (centres unmarked): the “hERG current change (%, negative = inhibition) at 10uM” value is given as -4.22%.

For `O=C(Nc1ccc2c(c1)CCC2)C1CCCN(c2ncccn2)C1` (centres unmarked), the “hERG current change (%, negative = inhibition) at 10uM” value is listed as -2.53%.

Consider `Cc1cccc(C(=S)N2CCOCC2)n1`, for which the “hERG current change (%, negative = inhibition) at 10uM” value was 5.42%.

Consider `Cn1c(N2CCOCC2)nc2c1c(=O)n(Cc1ccc(Cl)c(Cl)c1)c(=O)n2C`, for which the “hERG current change (%, negative = inhibition) at 10uM” value is listed as -50.5%.

Regarding `CC(C)(C)c1ccc(C(=O)N/C(=C\c2cccc([N+](=O)[O-])c2)C(=O)Nc2cccc(C(=O)O)c2)cc1`, the “hERG current change (%, negative = inhibition) at 10uM” value was 12.7%.

Take `CCOC(=O)C(O)(c1ccc(NC(=O)c2ccc(Cl)c(Cl)c2)cc1)C(F)(F)F` (centres unmarked): the “hERG current change (%, negative = inhibition) at 10uM” value was found to be -4.61%.

Regarding `O=C(CNC(=O)c1ccccc1)OCC(=O)N1N=C(c2ccc(Cl)cc2)CC1c1ccco1` (centres unmarked), the “hERG current change (%, negative = inhibition) at 10uM” value was -72.5%.

`Cc1ccc(/C=C(\C#N)C(=O)NCc2ccco2)o1`: the “hERG current change (%, negative = inhibition) at 10uM” value came out at 3.84%.

With `CC(=O)c1cccc(OCC(O)CNCCOc2ccc(C)cc2)c1` (centres unmarked), the “hERG current change (%, negative = inhibition) at 10uM” value is given as -36.5%.

Turning to `Fc1ccc2c(c1)C(c1ccc(N3CCOCC3)cc1)=NNC(c1cccs1)=N2`, the “hERG current change (%, negative = inhibition) at 10uM” value is -1.96%.

As for `CCOC(=O)c1ccc(-c2ccc3[nH]c4ccccc4c(=O)c3c2)cc1F`, the “hERG current change (%, negative = inhibition) at 10uM” value was 13%.

For the compound `Cc1c(C(=O)/C=C/N(C)C)nnn1-c1ccc(F)c(Cl)c1`, the “hERG current change (%, negative = inhibition) at 10uM” value is on record as 2.73%.

For `COc1ccc(OCCn2c(N)nc3ccccc32)cc1`, the “hERG current change (%, negative = inhibition) at 10uM” value is on record as -67.4%.

The values above are taken from PMC4336329 (PLoS ONE, 2015).
